The entries come from a sample that favours hits as a whole.
RmlC RmlD mix = mixture blocks RmlC and RmlD coupled enzyme activity; RmlC/RmlD coupled enzyme inhibition, 384-well mixture HTS; inhibition, % at 5.5 µM; 0.39% of 110,000 active; in the data active = inhibition above about 30%, passing the limit was not always enough; inconclusive = no clear call, values can overlap the other calls
HIV RNase H inh-1 = inhibitors of HIV-1 reverse transcriptase RNase H; P04585; 1.9% of 65,000 active; AID 565; inhibition, % at 10 µM; RT-RNase H RNA/DNA duplex cleavage, fluorescence; in the data active = inhibition above about 50%
HIV RNase H inh-2 = confirmation of HIV-1 reverse transcriptase RNase H inhibitors; shares compounds with HIV RNase H inh-1; Recombinant RT RNase H, fluorescent RNA/DNA duplex cleavage; inhibition, % at 10 µM; AID 651; 39% of 1,000 active; in the data active = inhibition above about 48%; inconclusive = no clear call, values can overlap the other calls
The depositor's hits bear a star; ? = inconclusive; . = not tested or not shown.

SMILES | RmlC RmlD mix | HIV RNase H inh-1 | HIV RNase H inh-2
COc1ccc2cc(C)c3nnc(SCC(=O)Nc4nc(-c5ccccc5)cs4)n3c2c1 | -15.6 | . | .
O=C(N[C@@H](Cc1ccccc1)C(=O)OCc1ccccc1)c1nc[nH]c1C(=O)NCc1ccccc1 | 5.0 | . | .
Cc1sc(NC(=O)c2oc3ccccc3c2C)c(C#N)c1C | 3.6 | 56.9* | 82.7*
CSc1nc2cc(Oc3cccc(Cl)c3Cl)c(Cl)cc2[nH]1 | -6.2 | . | .
CC1CCN(CCCNC(=O)c2ccc(CSCc3cccc(Cl)c3)o2)CC1 | 3.1 | . | .
Cc1cc(NC(=O)CSc2ncnc3sc4c(c23)CCC(C)C4)no1 (configuration not stated) | . | 84.1* | .
COc1cc(/C=C2/C(=N)N3C=CSC3=NC2=O)ccc1OCCCOc1ccccc1C | 12.7 | . | .
CC1=C(C(=O)OCC(Br)(Br)Br)C(c2ccc(Br)cc2)NC(=O)N1CCCC(=O)O (configuration not stated) | 6.4 | . | .
Cc1ccc2nc(-c3cc(N)cc(N)c3)oc2c1 | 7.3 | . | .
CCCCn1c(=O)c(C(=O)c2ccccc2)nc2ccccc21 | 2.0 | . | .
Cc1cc(OC(=O)c2ccco2)c2c3c(c(=O)oc2c1)CCCC3 | -8.8 | . | .
CC(=O)N1CCc2cc(S(=O)(=O)NC(CC(C)C)C(=O)Nc3cc(C(=O)O)ccc3C)ccc21 (configuration not stated) | . | 61.3* | 21.7
CCO[C@H]1OC(C(=O)Nc2ccccc2)=C[C@@H](C)[C@@H]1CCCO | -8.2 | . | .
O=C(O)C1C2C=CC(O2)C1C(=O)Nc1ccc(S(=O)(=O)Nc2ccccc2)cc1 (configuration not stated) | . | 58.0* | 15.5
Cc1ccccc1COC[C@H](CC(C)C)N1CCN(C(=O)c2cccc(C(F)(F)F)c2)CCC1=O | -14.5 | . | .
O=c1ccc2cc3c([nH]c4ccc(Br)cc43)oc-2c1O | 10.2 | 87.7* | 57.8*
CN1CSC2=C(C#N)C(c3cccc(OCc4ccccc4)c3)CC(=O)N2C1 (configuration not stated) | -8.6 | 73.2* | 59.8*
Cc1ccc(N2C(=O)C(Cl)=C(N3CCN(C)CC3)C2=O)c(C)c1 | 4.2 | . | .
Cc1ccc(-n2c(SCC(=O)NCC3CCCO3)nnc2-c2ccoc2C)cc1 (configuration not stated) | -18.8 | 83.7* | 34.3
Cc1ccsc1C1NC(=O)c2c(sc3c2CCCC3)N1 (configuration not stated) | -1.3 | 58.5* | .
C[N+](C)(C)C(Cc1c[nH]c2ccccc12)C(=O)[O-] (configuration not stated) | 5.0 | . | .
CC(C)(C)NC(=O)[C@@H]1CN(Cc2cccnc2)CCN1C[C@@H](O)C[C@@H](Cc1ccccc1)C(=O)N[C@H]1c2ccccc2C[C@H]1O | -12.3 | . | .
CCCNC(=O)c1c(NC(=O)C2COc3ccccc3O2)sc2c1CCCC2 (configuration not stated) | 7.3 | . | .
Cc1ccc(-n2c(=O)[nH]c3c(C(N)=O)nc(-c4ccc(C)o4)nc32)cc1 | . | 54.6* | 37.4
COc1ccc(N2CCN(Cc3cc(=O)oc4ccc(C)cc34)CC2)cc1 | -8.6 | . | .
SMILES | RmlC RmlD mix | HIV RNase H inh-1 | HIV RNase H inh-2
COc1ccc(-c2nnc3sc(-c4c(OC)cccc4OC)nn23)cc1 | . | 2.0 | .
CC(C)(CSc1nncn1N)NS(=O)(=O)c1ccc(Cl)cc1 | 3.1 | -1.2 | .
COc1ccc(OC2C(=O)N(Cc3ccc4c(c3)OCO4)C2c2cccs2)cc1 (configuration not stated) | -7.6 | . | .
Cc1ccc(S(=O)(=O)NC2CCCc3ccccc32)cc1C (configuration not stated) | -12.0 | . | .
N#Cc1sc2nc(-c3ccccc3)cc(-c3ccco3)c2c1N | 4.7 | 94.6* | -5.3
O=C(CCN1C(=O)c2ccccc2C1=O)Nc1ccc(-c2nc3ccccc3o2)cc1 | . | 88.4* | 67.8*
Cc1ccc(C)c(N=C2NC(=O)CS2)c1 | -0.9 | -13.7 | .
O=C(Nc1ccccc1-c1ccccc1)c1ccc(NC(=O)c2ccco2)cc1 | -17.9 | . | .
O=C1NC(c2ccc(Br)cc2)Nc2sc3c(c21)CCC3 (configuration not stated) | 37.7 | . | .
CCN(CC)S(=O)(=O)c1ccc2c(c1)nc(SCc1nc3ccsc3c(=O)[nH]1)n2CC | 1.2 | 35.9 | .
N#Cc1c(N)[nH]c(=S)c(C#N)c1-c1ccccc1 | 3.8 | 82.2* | -5.0
CC[C@@H](C)C(NC(=O)OC(C)(C)C)c1cn([C@@H](CCC(=O)OC(C)(C)C)C(=O)N2CCN(C(=O)OC(C)(C)C)CC2)nn1 (some centres not stated) | -13.8 | . | .
N#CCCN1CCN(C(=S)c2ccc(-c3ccc(Cl)cc3)o2)CC1 | 39.6 | 56.4* | 12.5
Cc1ccc(C2NC(=O)c3c(sc4c3CCN(C)C4)N2)o1 (configuration not stated) | -6.3 | -0.2 | .
N#CC1=C(N)SC(N)=C(C#N)C1CCC1CCCCC1 | -0.5 | 80.3* | ?
Clc1ccccc1-c1nnc2sc(-c3ccc4c(c3)OCO4)nn12 | 67.0 | 91.8* | ?
CCSc1nc2sc3c(c2c2nnc(SCC(=O)NCc4ccco4)n12)CCCC3 | . | -0.9 | .
COc1cc(CNC2CCCC2)cc(Cl)c1OCc1ccccc1F | 8.9 | . | .
CCOCCCNS(=O)(=O)c1ccc(-n2cnnn2)c(OC)c1 | -6.7 | . | .
Cc1ccc(-c2nc3cccnc3o2)cc1NC(=O)COc1ccc(C(C)(C)C)cc1 | 2.7 | . | .
CCOCCn1c(SC)nc2c1c(=O)[nH]c(=O)n2C | 9.1 | 59.5* | -4.5
CN=C(Nc1cc(C)nn1CCC#N)c1ccc(F)cc1 | -9.6 | 0.3 | .
COc1ccc(C2NC(=S)NC3=C2CCc2cc(OC)ccc23)cc1 (configuration not stated) | -12.3 | . | .
S=C(c1ccc(-c2ccc(Cl)cc2)o1)N1CCCCC1 | 8.9 | . | .
Cc1nnc(SCC(=O)Nc2sc3c(c2C(N)=O)CCCC3)[nH]c1=O | 57.8 | . | .
SMILES | RmlC RmlD mix | HIV RNase H inh-1 | HIV RNase H inh-2
CSc1ccc(C2Nc3ccccc3-c3cc(C)nn32)cc1 (configuration not stated) | -12.6 | 70.9* | -6.3
Cc1nc2ccccc2cc1C(=O)O | 9.9 | . | .
COc1ccc2nc(SCC(=O)Nc3cc(C)on3)[nH]c2c1 | -11.4 | . | .
c1ccc(-c2ccccn2)nc1 | -12.6 | 0.2 | .
Cc1sccc1C1C(C#N)=C(N)SC(N)=C1C#N | . | 59.9* | 2.3
C#CCONC(=O)c1cc(OCC(F)(F)F)ccc1OCC(F)(F)F | -11.6 | . | .
COc1ccccc1CNC(=O)CCS(=O)(=O)c1cccc2nonc12 | -6.6 | . | .
O=C(CSc1nnnn1-c1ccc2c(c1)OCCO2)OC1CCCCC1 | 6.5 | 87.3* | 28.3
CCCCNC(=O)CC1Nc2ccccc2NC1=O (configuration not stated) | -3.9 | 0.0 | .
Cc1ccc(-n2sc3ccccc3c2=O)cc1S(=O)(=O)N1CCCCC1 | 31.2 | 96.4* | 48.0*
Cc1ccc(C(c2nnnn2CC2CCCO2)N2CCN(c3cccc(C)c3C)CC2)cc1 (configuration not stated) | 5.9 | 18.3 | .
COc1ccc(N2CCN(Cc3cc(=O)oc4cc(C)c(Cl)c(C)c34)CC2)cc1 | -15.1 | 72.3* | 68.0*
O=C(CN(Cc1ccc2c(c1)OCO2)C(=O)CSc1nc2ccccc2o1)NC1CCCCC1 | 9.6 | 15.4 | .
CCN(Cc1ccccc1)S(=O)(=O)c1ccc(C(=O)Nc2nnc(-c3ccccc3OC)o2)cc1 | . | 78.1* | 62.1*
COc1ccccc1NC(=O)c1sc2ncn(Cc3cccc(C)c3)c(=O)c2c1C | 65.6* | . | .
COc1ccc(Cl)cc1NC(=O)CSc1nnc(CN2CCOCC2)n1-c1ccc(Cl)cc1 | -4.4 | . | .
COc1ccc(N2CSC3=C(C#N)C(c4cccs4)CC(=O)N3C2)cc1 (configuration not stated) | 33.8 | 68.1* | ?

From PubChem
